Screening data deposited in PubChem by National Center for Advancing Translational Sciences (NCATS).
D3 antag = D3 dopamine receptor (human) antagonism. P35462. D3R cells, DiscoveRx beta-arrestin luminescence, antagonist mode; active compounds read low. max response, negative = inhibition, %. 360,000 tested, 2.5% active; in the data active = max response below about -50%; inconclusive = no clear call, values can overlap the other calls; also: % is scaled to controls: 0 for no effect and ±100 for the full control effect
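Cells plated overnight at 1500 cells/well, then exposed to library compounds with dopamine controls for 90 minutes at 37 degrees C. DiscoveRx reagent added for 30–60 minutes at room temperature; luminescence read, quantitative HTS format.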
ERG Ets-DNA blk = inhibitors of human ERG Ets domain-DNA interaction | fluorescence polarization, His-ERG Ets domain / labelled DNA | P11308 | 370,000 tested, 0.028% active | Potency, µM (top dose mostly 76.9 µM), inactives show top-dose FP activity, negative = inhibition, usual class: inhibitors; active = well fitted inhibition curve with a large enough effect in the polarisation, with a control signal flat; inconclusive = small, poorly fitted or top-dose-only effect, or effect the other way, or a change in a side signal; inactive = no such curve, though single readings can be large or run the other way; the % refers to the polarisation;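 also: polarization taken with two DNA probes labelled with fluorescein and Texas red; potency is read from the fitted curve at half-maximal effect; % of control where 0% means no effect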
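His-tagged ERG Ets domain (1 uM in the protein solution; 300mM KCl, 50mM Tris-HCl, 1mM EDTA, 1mM DTT, pH 7.5) received compound, then a probe mix of 5 nM fluorescein-DNA and 100nM Texas-615-DNA. Fluorescence polarization was read for both dyes.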
D3 ag = D3 dopamine receptor (human) agonism; P35462; D3R DiscoveRx beta-arrestin cells, luminescence, 90 min; max activation, %; 410,000 tested, 0.58% active; AID 652048; in the data active = max activation above about 30%; also: 0% is about no effect
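Agonist-mode cell screen: cells plated at 1500/well and incubated overnight at 37 °C, then exposed to library compounds for 90 min at 37 °C. Detection reagent was added for 30–60 min at room temperature, and luminescence was read.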
D1 ag = activates the human D1 dopamine receptor. activation, % at 2 µM. 360,000 tested, 1% active. HEK293 T-REx D1 cells, calcium flux, agonist mode. P21728; in the data active = activation above about 30%; also: 0% is about no effect
Target sequence (P21728 whole entry, looked up): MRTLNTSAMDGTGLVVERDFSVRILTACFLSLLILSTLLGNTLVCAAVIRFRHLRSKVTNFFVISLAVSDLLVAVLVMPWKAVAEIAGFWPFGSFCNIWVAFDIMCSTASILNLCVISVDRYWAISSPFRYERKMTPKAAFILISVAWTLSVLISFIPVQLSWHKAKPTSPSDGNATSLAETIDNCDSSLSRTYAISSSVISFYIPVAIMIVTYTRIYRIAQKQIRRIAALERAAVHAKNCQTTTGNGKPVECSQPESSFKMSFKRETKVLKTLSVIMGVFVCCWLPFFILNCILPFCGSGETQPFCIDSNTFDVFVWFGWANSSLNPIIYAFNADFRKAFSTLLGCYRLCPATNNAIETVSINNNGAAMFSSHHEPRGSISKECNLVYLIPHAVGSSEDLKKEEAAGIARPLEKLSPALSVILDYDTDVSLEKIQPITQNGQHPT
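Inducible HEK293 T-REx D1 cells, force-coupled to calcium signalling, were plated at 4000 cells/well with tetracycline and held overnight at 30 C. After no-wash calcium dye loading, compound-evoked calcium rise over 180 s flagged agonists.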
D1 antagonist = blocks dopamine activation of the human D1 receptor | AID 504652 | P21728 | HEK293 TREx D1 cells, calcium flux, dopamine EC80; active compounds read low | activity change, negative = inhibition, % at 10 µM | 360,000 tested, 3.2% active; in the data active = activity change below about -30%; also: % is scaled to controls: 0 for no effect and ±100 for the full control effect
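Antagonism measured as reduced calcium response to an EC80 dopamine addition following 180 s compound pre-read; cells were inducible HEK293 Trex D1 plated overnight at 30 C, read kinetically at 1 cycle/sec.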
D1 potentiator = human D1 dopamine receptor positive modulation; P21728; HEK293 TREx D1 cells, calcium flux, dopamine EC20 potentiation; potentiation, % at 10 µM; 360,000 tested, 0.036% active; AID 504651; in the data active = potentiation above about 30%; also: 0% is about no effect
* hit, by the source's call; ? = inconclusive; / = not tested or not shown; ! = not active in a repeat. Rows were chosen to be rich in hits. Some 6.1% of all compounds tested hit in one or more screens of this group.

SMILES | D3 antag | ERG Ets-DNA blk | D3 ag | D1 ag | D1 antagonist | D1 potentiator
Cc1ccc(C)c(N2CCN(CCCNC(=O)Cn3ncc4c([nH]c5ccccc54)c3=O)CC2)c1 | / | -4% | -18 | -2 | -25 | 4
O=[N+]([O-])c1cc(F)cc(F)c1Nc1ccc(F)cc1 | -21 | -5% | -3 | / | / | /
CC(C)(C)OC(=O)N1CCC(c2c(C(=O)NCc3ccccc3)cnn2-c2ccccc2)CC1 | / | 9% | -4 | 1 | 13 | -1
Cc1cc(C(=O)N(Cc2nnc(-c3ccc(Cl)cc3)o2)C(C)C)c2ccccc2n1 | 3 | -12% | 4 | 2 | 14 | -5
COCCNCCCOc1ccc(Br)cc1Cl | -78* | -4% | -24 | 7 | -9 | -7
COc1cc(CNC(C)(C)CO)cc(Br)c1OCc1ccc(Cl)cc1Cl | -2 | 0% | 1 | 28 | 16 | -5
Cc1ccc(N2CCN(C(=O)c3cnn(-c4ccc(C)c(C)c4)c3C3CCNCC3)CC2)c(C)c1 | / | 2% | -19 | 82* | 3 | -5
CCOC(=O)CSc1nc2ccccc2n2cnnc12 | -51* | 2% | -9 | 4 | -2 | 4
COCCN1C(=O)c2ccccc2C(C(=O)NCCN(C)C)C1c1ccc(F)cc1 (stereo not given) | -63* | 4% | -11 | 4 | -1 | 1
COc1cccc(CNC(=O)C2CCN(c3nc4ccc(Cl)cc4[nH]3)CC2)c1 | / | 12% | 4 | 2 | -21 | 1
c1ccc(C(c2ccccc2)c2noc(CN3CCN(CC4CC4)CC3)n2)cc1 | -63* | 7% | -21 | 1 | -13 | -2
COc1ccc(-c2cc(C3CCN(Cc4ccc([N+](=O)[O-])cc4)CC3)[nH]n2)cc1 | -14 | -3% | -14 | 7 | 24 | -3
CCOc1nc(NCc2ccco2)nc(Nc2ccc(OC)cc2)n1 | 17 | 4% | -1 | 4 | 2 | -5
CCCCCCn1cc(C(=O)OCC)c(=O)c2cc(F)c(F)cc21 | 9 | -5% | 11 | 2 | 7 | 2
CCCc1cc(C(=O)NCc2ccccc2)no1 | 12 | -3% | 0 | -1 | -6 | -5
COc1ccc(OC)c(C2=C/C(=C/c3ccccn3)C(=O)O2)c1 | -28 | 0% | -14 | 189* | -56* | -10
O=C(NCCN1CCC(n2c(=O)[nH]c3ccccc32)CC1)c1c(F)cccc1F | -92* | / | -12 | / | / | /
COc1ccc(CCC(=O)N2CCc3c([nH]c4ccccc34)C2c2ccc(F)cc2)cc1 (stereo not given) | / | -1% | 1 | 5 | -5 | -4
Cc1ccc(S(=O)(=O)N2CCC(C(=O)OCC(=O)N(C)Cc3ccccc3)CC2)cc1C | 0 | 17% | -1 | 5 | -4 | -2
O=C(CSCc1c(Cl)cccc1Cl)NCc1ccco1 | -18 | 0% | -15 | 0 | -31* | -6
O=C(NCc1ccco1)Nc1ccc2nsnc2c1 | -59* | -2% | 0 | 1 | 1 | 0
CC[C@H](C)[C@H]1CNC(=S)N1CC1CCN(CCCC2CCCC2)CC1 | -78* | 8% | -43 | / | / | /
Cc1cn2c(=O)cc(COc3ccc(NC(=O)c4cccc(F)c4)cc3)nc2s1 | / | 6% | -10 | 1 | -41* | -6
COc1ccc(/C=C/C(=O)c2c(C)nc3ccccn23)cc1 | 16 | 7% | 38* | 2 | -7 | -3
O=C(CN(c1ccccc1)S(=O)(=O)c1ccccc1)N1CCN(Cc2ccc3c(c2)OCO3)CC1 | -67* | -6% | -20 | 5 | 10 | -2
SMILES | D3 antag | ERG Ets-DNA blk | D3 ag | D1 ag | D1 antagonist | D1 potentiator
CC(=O)C1CCC2C3CC(C)=C4CC(O)CCC4(C)C3CCC12C (stereo not given) | -5 | 1% | 65* | / | / | /
S=c1[nH]nc(-c2cc(-c3ccccc3)n[nH]2)n1/N=C/c1ccc(Cl)c(Cl)c1 | -8 | 3% | -4 | 1 | -6 | 0
CCN(c1ccccc1)S(=O)(=O)c1ccc(Cl)c(C(=O)N(CC2CCCO2)C2CCS(=O)(=O)C2)c1 (stereo not given) | -23 | 2% | -2 | 6 | -36* | -3
Cc1ccc(C)c(-n2sc3ccc(F)cc3c2=O)c1 | -81* | 7% | -1 | 11 | -8 | -2
CCOCCc1nnc(NC(=O)CCC2CCCCC2)s1 | 9 | 1% | 8 | 4 | 1 | 6
O=C(c1ccccc1)c1cccn1CC(=O)N1CCc2ccccc2C1 | -54* | 6% | -14 | 1 | 10 | 1
CCOC(=O)C(=CNc1ccc(S(N)(=O)=O)cc1)C(=O)OCC | -1 | -13% | -16 | 5 | -1 | -2
CCCN(Cc1cc2cc(OC)ccc2[nH]c1=O)C(=O)c1ccncc1 | 47 | -7% | 6 | 2 | 16 | -5
COc1ccccc1Nc1nc(C2(C)CCC(=O)O2)cs1 (stereo not given) | -7 | -2% | -7 | 1 | 23 | 0
Cc1ccc(NC(=O)C(C)N2CCc3ccccc3C2)cc1 (stereo not given) | -76* | -2% | -23 | 2 | 3 | 4
COc1ccc(/C=N/NC(=O)c2[nH]c3ccc(C)cc3c2-c2ccccc2)c(C(=O)O)c1OC | -24 | -4% | -6 | 4 | -3 | -2
COC(=O)c1sc(-c2ccc(Cl)cc2)cc1NC(=O)CSCC(=O)O | -5 | -3% | -10 | 3 | 2 | 0
COc1ccc(NC(=O)C(=O)NCCc2csc(-c3ccc(Cl)cc3)n2)cc1OC | / | -6% | 4 | 1 | -24 | -1
O=C1CC(c2ccco2)Cc2nc(NCC3CCCO3)ncc21 (stereo not given) | -29 | 2% | 12 | 0 | -32* | -3
O=C(COc1cccc2cccnc12)Nc1ccccc1 | -17 | 1% | -7 | 4 | -10 | 2
COc1cc(NCCCNC(C)C)c2nccc(C)c2c1 | -21 | ? | -8 | / | / | /
COc1ccc(C2=NOC(C(=O)Nc3cccnc3)C2)cc1OC (stereo not given) | 2 | -16% | -3 | 5 | 3 | -2
N#Cc1cnc(=S)n(-c2cc(C(F)(F)F)cc(C(F)(F)F)c2)c1N | 18 | / | 1 | / | / | /
O=C(c1ccc2c3c(cccc13)CC2)C1CCCN(Cc2ccccn2)C1 (stereo not given) | -51* | 10% | -33 | 0 | -11 | -7
COc1ccc(C(CNC(=O)c2cc(=O)[nH]c3ccccc23)N2CCCC2)cc1 (stereo not given) | 6 | 5% | -4 | 5 | -38* | -7
COc1ccnc(CSC(N)=Nc2ccccc2C(F)(F)F)c1 | -10 | -7% | -11 | 10 | -3 | 1
O=c1cc(-c2ccccc2)c2cc(Cl)c(O)c(CN3CCOCC3)c2o1 | -6 | 7% | -3 | 19 | 19 | -3
